This passage reports Potency results from PubChem BioAssay (Tox21).

Records with an inconclusive call do not appear. Where a call stands in place of a potency, no number is given. Active and inactive are the calls of the source. Calls follow the shape of the dose curve; as a rule, active = well fitted activation curve with a large enough effect in the repeat runs; inconclusive = weak or mixed curves; inactive = no such curve, though single readings can be large or run the other way.
Potency is read from the fitted curve at half-maximal effect.

Chain of Nuclear receptor subfamily 1 group I member 3 (Homo sapiens) (Q14994 whole entry, looked up): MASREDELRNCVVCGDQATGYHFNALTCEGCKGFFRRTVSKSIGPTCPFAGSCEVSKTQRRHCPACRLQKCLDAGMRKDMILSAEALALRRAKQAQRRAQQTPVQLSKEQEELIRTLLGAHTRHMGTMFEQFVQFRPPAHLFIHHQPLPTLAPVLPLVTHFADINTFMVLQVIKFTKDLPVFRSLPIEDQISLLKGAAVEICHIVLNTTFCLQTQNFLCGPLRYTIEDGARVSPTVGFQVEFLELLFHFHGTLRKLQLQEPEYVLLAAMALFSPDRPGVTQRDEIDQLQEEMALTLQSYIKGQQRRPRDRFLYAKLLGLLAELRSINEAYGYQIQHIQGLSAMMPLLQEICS

For the assay, the target named is Nuclear receptor subfamily 1 group I member 3 (Homo sapiens) (UniProt Q14994). As to the kind of experiment: qHTS assay to identify small molecule agonists of the constitutive androstane receptor (CAR) signaling pathway (AID 1224839). Also: nearly all actives have a fitted effect of over 15% in size. As to conditions: HepG2 hCAR CYP2B6-luciferase, agonist mode, 24 h; series mostly up to 92.4 µM. The gist of the method:
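Using human hepatoma HepG2 cells engineered with hCAR and a CYP2B6-2.2kb reporter, 15-concentration compound series were incubated 24 h alongside PK11195 at 0.75 uM final, with luminescence quantified afterwards.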
In general terms: In qHTS, concentration-response curves come from the screen itself.
`C/C=C/CO`: the Potency entry is “inactive”.

As for `NC(=O)C(=O)N/N=C/c1ccc([N+](=O)[O-])o1`, the Potency entry was “inactive”.

For the compound `COc1ccc(C#N)cc1`, the Potency result is “inactive”.

With `C=CC(C)C#N` (stereo not given), the Potency result was “inactive”.

For `CN(C)CCN1CCOCC1`, the Potency result was “inactive”.

As for `O=C1OC(=O)c2ccc3c4c(ccc1c24)C(=O)OC3=O`, the Potency result was “inactive”.

Take `O=C1OC(=O)c2cccc3cccc1c23`: the Potency entry is “inactive”.

With `Cc1ccc(-n2[nH]c(C)c(N=Nc3cccc(-c4cccc(C(=O)O)c4)c3O)c2=O)cc1C`, the Potency result was “inactive”.

As to `CCCCCCS`, the Potency result was “inactive”.

As for `CC(C)(C)C1=CC(=O)C=C(C(C)(C)C)C1=O`, the Potency result was “inactive”.

For `c1ccc2c(c1)CCC2`, the Potency result is “inactive”.

Turning to `CCN=C1C=CC(=C(c2ccc(N(CC)CC)cc2)c2ccc(N(CC)CC)cc2)c2ccccc21`, the Potency entry is “inactive”.

For the compound `CC(=O)c1ccccc1N`, the Potency result was “inactive”.

On to `N#CSCSc1nc2ccccc2s1`, for which the Potency result was “inactive”.

As to `Nc1ncnc2c1ncn2[C@@H]1O[C@H](COP(=O)(O)O)[C@@H](O)[C@H]1O`, the Potency entry was “inactive”.

Turning to `CC1CNCC(C)O1` (stereo not given), the Potency result is “inactive”.

For `C[Si](C)O[Si](C)C`, the Potency result was “inactive”.

As for `CCCCCCCCCCCCOC(=O)c1cc(O)c(O)c(O)c1`, the Potency entry was “inactive”.

Take `CC(C)=C1CC[C@@H](C)CC1=O`: the Potency result is “inactive”.

For the compound `C=C1C(C)(C)[C@@]2(Cl)C(Cl)[C@]1(Cl)C(Cl)(Cl)C2(Cl)Cl` (stereo not given in full), the Potency was 21.3 µM (active).

As to `CCCCN(C)C`, the Potency result was “inactive”.

As for `CCc1cccc(C)c1`, the Potency result was “inactive”.

With `CCO[Si](CCCSSSSCCC[Si](OCC)(OCC)OCC)(OCC)OCC`, the Potency entry is “inactive”.

Regarding `CCN(CC)CCSC(=O)C(c1ccccc1)c1ccccc1`, the Potency entry was “inactive”.

Turning to `C[C@]12CC[C@H]3C(=CCc4cc(O)ccc43)[C@@H]1CCC2=O`, the Potency is 27.3 µM (active).
